From PubChem BioAssay
A selection: hits, their analogues and other compounds. The true share with any hit is near 11%.
PNC assembly inh – inhibitors of perinucleolar compartment assembly; AID 2417; actives 3.1% (n = 140,000); activity change (PNC), negative = inhibition, % at 10 µM; PC3M PTB-GFP, PNC prevalence imaging, 16 h; active compounds read low;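 active = readout at or below -70, meaning at least 70% loss of cells showing the perinucleolar compartment, a nuclear body marking cancer cells; inconclusive = readout between -30 and a set limit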;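 also: plate controls were DMSO wells for no effect and camptothecin positive control wells for full effect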
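PC3M cells stably expressing PTB-GFP, 750–1000 cells/well, treated 16 h at 37 °C with compound (23 nl of library stock), in duplicate. After paraformaldehyde fixation and Hoechst stain, imaged at 20x; PNC prevalence scored by image analysis.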
HPGD block – inhibitors of human 15-hydroxyprostaglandin dehydrogenase (HPGD); P15428; purified HPGD, NADH fluorescence kinetic, PGE2 substrate; Potency, µM, for the others: at the top dose activity change, negative = inhibition, most hits filed as inhibitors; actives 4.3% (n = 150,000); AID 894; also: potency is read from the fitted curve at half-maximal effect
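NADH formation kinetics: reaction with 30 uM PGE2 and 1 mM NAD+ (final), 20 nM enzyme, Tris-HCl pH 8 with Tween 20, after 15 min compound preincubation at room temperature. Fluorescence change, last versus first of five reads.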
ALDH1A1 inh – blocks purified human ALDH1A1 activity. P00352. Purified ALDH1A1, NADH fluorescence, propionaldehyde substrate. Potency, µM (series often up to 75.3 µM), inactives show at the highest dose activity, negative = inhibition, most hits filed as inhibitors. actives 7.3% (n = 220,000). AID 1030;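 also: potency is read from the fitted curve at half-maximal effect; plate controls were no enzyme wells and a reference inhibitor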
Target sequence (P00352 whole entry, looked up): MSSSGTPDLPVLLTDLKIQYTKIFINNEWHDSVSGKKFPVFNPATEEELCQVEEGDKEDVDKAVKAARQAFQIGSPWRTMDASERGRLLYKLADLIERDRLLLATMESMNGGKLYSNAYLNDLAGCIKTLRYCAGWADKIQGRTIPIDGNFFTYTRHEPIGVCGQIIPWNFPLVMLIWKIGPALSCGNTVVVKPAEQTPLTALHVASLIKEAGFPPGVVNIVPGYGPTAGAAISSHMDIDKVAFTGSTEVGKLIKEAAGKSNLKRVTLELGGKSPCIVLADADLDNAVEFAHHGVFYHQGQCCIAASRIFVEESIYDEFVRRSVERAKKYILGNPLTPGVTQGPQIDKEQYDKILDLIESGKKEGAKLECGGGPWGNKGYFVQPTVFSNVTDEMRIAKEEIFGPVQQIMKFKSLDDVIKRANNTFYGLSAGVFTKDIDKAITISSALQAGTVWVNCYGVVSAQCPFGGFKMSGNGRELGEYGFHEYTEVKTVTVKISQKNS
An asterisk follows results filed as active; ? = inconclusive; . = no result given; [ ] = another dose, or the depositor's remark. Unless noted, calls follow the shape of the dose curve; as a rule, active = well fitted inhibition curve with a large enough effect (not every such curve was filed as active); inconclusive = small, poorly fitted or top-dose-only effect, or another doubt; inactive = no such curve, though single readings can be large or run the other way. Unless noted, % is scaled to controls: 0 for no effect and ±100 for the full control effect.

SMILES	PNC assembly inh	HPGD block	ALDH1A1 inh
CCOC(=O)C1=C(C)NC(C)=C(C(=O)OCC)C1c1cccs1	4	-11%	2%
COc1cc(C)ccc1OCCOCCOc1ccc([N+](=O)[O-])cc1	-16	-17%	?
CC1=C(C#N)C(c2ccccc2)C2=C(N1)c1ccccc1C2=O (stereo unspecified)	32	22µM*	13µM*
CC1=CN2C(=N)/C(=C/c3cn(CCCOc4ccccc4C)c4ccccc34)C(=O)N=C2S1	-24	?	?
CC(C)(c1ccccc1)c1ccc(OCCCNCCO)cc1	?	-1%	-13%
Cc1cccc(C)c1NC(=O)c1cn(-c2ccccc2)nc1-c1ccccc1	-25	-8%	11%
COCCn1c(SCC(=O)NCC2CCCO2)nc2c(c1=O)SC(C)C2 (stereo unspecified)	7	-14%	-7%
Cc1ccc(C(=O)CSc2nnc(-c3ccccc3)o2)cc1	-95*	-5%	6%
Cc1nc2c(-c3ccc(F)cc3)c(C)nn2c(C)c1CCC(=O)N1CCN(c2ccc(F)cc2)CC1	-2	-11%	-7%
CCN1CC=C2C(C#N)=C(N)C(C#N)(C#N)C(c3cc(Cl)ccc3Cl)C2C1 (stereo unspecified)	-20	?	?
Cc1cc2ncc(S(=O)(=O)c3ccccc3)c(N)n2n1	.	.	9%
c1ccc(-c2cc3c(nn2)CCc2nonc2-3)cc1	-102*	-19%	?
CC(=O)c1cc(-c2ccc(F)cc2)n(CCC(=O)Nc2cccnc2)c1C	.	.	1%
OC(COC(c1ccccc1)c1ccccc1)CN1CCOCC1 (stereo unspecified)	.	.	6%
Cc1nc(NCCN2CCOCC2)c2nnn(Cc3ccccc3Cl)c2n1	-7	-12%	16µM*
CCSCCc1nnc(NC(=O)Nc2cccc(C(F)(F)F)c2)s1	17	-4%	11%
CN(/C=C/C(=C\C=[N+](C)c1ccccc1)OCCCS(=O)(=O)[O-])c1ccccc1	.	.	32µM*
COc1cc(C(=O)NCCc2ccc3c(c2)OCCO3)ccc1OCC(=O)N1CCOCC1	-17	-29%	22µM*
COC(=O)[C@H](C)NC(=O)NCc1ccco1	-6	-2%	?
O=C(Nc1ccccc1)O/N=C/c1ccccc1Cl	30	40µM*	?
Cc1ccc(N(CC(O)CN2CCCCC2)S(=O)(=O)c2ccccc2[N+](=O)[O-])cc1 (stereo unspecified)	.	.	2%
CCC(OC(=O)c1nsc(Cl)c1Cl)C(=O)NCc1ccco1 (stereo unspecified)	-16	10µM*	?
CCC(C)NC(=O)c1cc(-c2ccc(OC)cc2)on1 (stereo unspecified)	-3	-15%	-11%
COc1ccccc1-n1c(SCC(=O)NC(C)(C)C)nnc1-c1ccco1	-25	16µM*	-5%
COc1ccc(CC(=O)Nc2cccc(-c3nnc(-c4cccc(C)c4)o3)c2)cc1OC	7	?	?
SMILES	PNC assembly inh	HPGD block	ALDH1A1 inh
CCOC(=O)C(=NCCCN1CCOCC1)NNc1cccc(C(F)(F)F)c1	.	.	3%
COc1ccc(CCNc2oc(-c3ccc(C)cc3)nc2C#N)cc1OC	-108*	?	?
COc1ccc(-c2noc(CCC(N)=O)n2)cc1OC	-113*	-3%	12%
N#Cc1cccc(NC(=O)CSc2ccc3c4c(cccc24)C(=O)c2ccccc2-3)c1	?	-29%	18µM*
CCCCC(=O)OCC(=O)Nc1ccc(SC(F)F)cc1	.	.	-12%
Cc1nc(N2C(=O)C(=O)/C(=C(/O)c3ccccc3)C2c2ccco2)sc1C (stereo unspecified)	16	-7%	6%
Cc1ccc(S(=O)(=O)Nc2c3ccccc3nc(=O)n2-c2ccccc2)cc1	3	-13%	?
S=C1NCCOCCOCCOCCOCCNC(=S)NCCOCCOCCOCCOCCN1	41	-12%	3%
COc1ccc(CC(=O)NNC(=O)CSc2ccc(C)cc2)cc1	.	.	1%
Cc1ccc(C)c(OCC(=O)Nc2ccc(N3CCOCC3)cc2)c1	.	.	9%
O=C(c1ccc(OC2CCN(CCc3ccccc3)CC2)cc1)N1CCCC(CO)C1 (stereo unspecified)	.	.	2%
CCc1nnc(SCc2ccc(OC(C)C)cc2)n1N	50	-9%	-2%
COc1c(O)c(O)cc2c1oc1c3ccccc3oc(=O)c21	.	13µM*	?
C/C(CC(=O)Nc1cccc(Cl)c1C)=N\NC(=O)C(=O)NCC(C)C	-14	-5%	?
CC1Cc2ccccc2N1C(=O)c1ccnc(C(C)(C)C)c1 (stereo unspecified)	10	-18%	?
O=C(Nc1nc2c(s1)CCCC2=O)c1cnccn1	45	-14%	?
COc1ccc(OC)c(Nc2ccc(Nc3cc(OC)ccc3OC)nn2)c1	23	-5%	-5%
COc1cc(/C=N/OCC(=O)NC23CC4CC(CC(C4)C2)C3)ccc1OCc1ccccc1	-24	.	22µM*
CCCCCN(CCCCC)C(=O)[C@H](CCC(=O)O)NC(=O)c1ccc(Cl)c(Cl)c1	.	5%	1%[20.9 µM]
CC(=O)Oc1ccc(-n2c(=O)c3ccccc3c3ccccc3c2=O)cc1	.	.	-5%
CCCC(C(=O)NCc1ccccc1)N(C(=O)Cn1nnc(-c2cccs2)n1)c1ccc2c(c1)OCCO2 (stereo unspecified)	?	-14%	-2%
CCOc1ccc2c(C)c(Cl)c(=O)oc2c1	14	?	?
CCn1c(SCC(=O)NCc2ccco2)nc2ccccc2c1=O	.	.	-7%
Cc1ncoc1C(=O)N1CCCC(C(=O)c2ccc(Oc3ccccc3)cc2)C1 (stereo unspecified)	.	.	2.8µM*
CCCSc1nnc(NC(=O)Nc2ccc(F)cc2)s1	-83*	0%	-6%
SMILES	PNC assembly inh	HPGD block	ALDH1A1 inh
O=C(c1coc2ccc(O)cc12)C1CC1	?	-14%	2.8µM*
S=C(NCCN1CCOCC1)Nc1ccc(Br)cc1	-15	-12%	-4%
CS(=O)(=O)c1nc(-c2ccccc2)cc(C(F)(F)F)n1	-100*	?	9%
Cc1ccc(C(=O)NCc2ccc(Cl)cc2)o1	-21	14µM*	-1%
Cc1ccc2nc(SCc3nnc(-c4ccccc4)o3)[nH]c2c1	67	?	-16%
Cn1c(N)c(C(=O)COC(=O)c2cc(C3CC3)nc3ccccc23)c(=O)n(C)c1=O	51	-2%	0%
O=C1CN(C(=O)COC(=O)CCC(=O)c2ccc3c(c2)OCCO3)c2ccccc2N1	-16	-19%	?
COc1ccc(-n2c(=O)c(C)nc3cnc(Nc4cccc(OC)c4)nc32)cc1	.	-13%	?
Cc1ccc(Cn2cccc2/C=N/NC(=S)Nc2ccc(C)cc2)cc1	.	.	-1%
